Screens (PubChem BioAssay)
Lassa entry inh – inhibitors of Lassa virus binding or cell entry; Lassa virus pseudotype entry inhibition, cell reporter; Potency, µM (series often up to 37.9 µM), without a hit: at the highest dose activity change, negative = inhibition, actives largely listed as inhibitors; 1.2% of 300,000 active; calls by dose curve; tested in HEK293 cells; further: potency means the concentration at half of the fitted maximal effect; nearly all actives have a fitted effect of over 50% in size
Pf growth 48h – P. falciparum growth inhibition at 48 hours (one generation) | P. falciparum luciferase growth in erythrocytes, 48 h | Potency, µM (top dose mostly 28.7 µM), for the others: top-dose activity change, negative = inhibition, usual class: inhibitors | 5.9% of 310,000 active | AID 504832; further: potency means the concentration at half of the fitted maximal effect
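Firefly luciferase activity from engineered P. falciparum reports growth; inhibitors lower the luminescent signal. Cultures contained 2% hematocrit erythrocytes at 0.1% final parasitemia.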
Pf growth 96h – inhibits malaria parasite growth, 96 h. P. falciparum luciferase reporter growth, 96 h. Potency, µM (top dose mostly 28.7 µM), inactives show at the highest dose activity change, negative = inhibition, hits mostly inhibitors. 6.9% of 320,000 active; further: potency means the concentration at half of the fitted maximal effect
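P. falciparum expressing integrated firefly luciferase, in erythrocytes at 2% hematocrit, 0.05% parasitemia, incubated with compounds 96 h at 37 C, 5% CO2. Growth inhibition read as loss of luminescence; two-generation exposure targets delayed-death apicoplast inhibitors.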
MARV entry inh – inhibitors of Marburg virus binding or cell entry; 1.8% of 300,000 active; Potency, µM (series often up to 37.8 µM), inactives show at the highest dose activity change, negative = inhibition, hits mostly inhibitors; Marburg virus pseudotyped entry inhibition, cell reporter; calls by dose curve; tested in HEK293 cells; further: potency means the concentration at half of the fitted maximal effect
HCMV inh – human cytomegalovirus inhibition. HFF cells, HCMV-luciferase reporter, 72 h; active compounds read low. 4.5% of 410,000 active. AID 1259415. activity change, negative = inhibition, % at 57.5 µM; in the data active means activity change below about -60%; inconclusive means no clear call, values can overlap the other calls; inactive means above about -39%
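Human foreskin fibroblasts infected with luciferase-reporter HCMV at MOI 1 PFU/cell, compounds at two doses. Luciferase measured 72 h post infection; normalized to buffer-only basal and Salinomycin (10uM) controls.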
HCV inhibitor – HCV inhibition; Potency, µM (highest dose often 41.8 µM), for inactives: at the highest dose activity change, negative = inhibition, usual class: inhibitors; Huh7.5.1 HCVcc-Cre infection, luciferase reporter, 44 h; AID 651820; 3.4% of 340,000 active; further: potency means the concentration at half of the fitted maximal effect
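Cells (1,000/well) were plated 4 h before compound, then infected with HCVcc-Cre virus (~0.5 moi). After 44 h further culture, infection was read as luciferase luminescence following a 15 min substrate incubation at room temperature.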
* = called active by the depositor; u = inconclusive; x = not tested or not shown; [ ] = remark or other dose. This is a sample that favours compounds with a hit; in the whole collection about 14% have one here. Unless noted, the call rests on the fitted dose curve; in most records, active means well fitted inhibition curve with a large enough effect; inconclusive means small, poorly fitted or top-dose-only effect, or another doubt; inactive means no such curve, though single readings can be large or run the other way. On the % scale 0 is the no-effect control and ±100 the full control effect.

SMILES | Lassa entry inh | Pf growth 48h | Pf growth 96h | MARV entry inh | HCMV inh | HCV inhibitor
COc1ccc(C(=O)CSc2ccc(-c3ccccc3)nn2)cc1 | 0.5% | 0.4% | u | -1.0% | -16.3 | -19.4%
O=C1CC(c2ccco2)CC(O)=C1C=Nc1cc(Cl)ccc1Cl (configuration not stated) | -0.7% | 1.4% | 31.3% | 9.1% | 3.4 | 12.1%
C[C@@H]1CN([C@@H](C)CO)C(=O)CCCn2nncc2CO[C@@H]1CN(C)C(=O)C1CC1 | x | x | x | x | 7.1 | x
Cc1oc2cc(O)cc(C)c2c(=O)c1-c1cnn(-c2ccccc2)c1 | u | 13.1µM* | -1.4% | u | u | 8.91µM*
CCOc1ccc(NC(=O)Cc2ccc(S(=O)(=O)N3CCCCC3)cc2)cc1OCC | x | x | x | x | -7.1 | 5.7%
COc1ccccc1[C@@H]1C(c2cccc(Cl)c2)=NN(c2ccccc2)[C@H]1C(=O)N1CCOC1=O | 14.8% | 14.7µM* | 10.4µM* | -43.4% | x | 2.8%
O=C1NC(=O)/C(=C\c2ccccc2OCc2ccc([N+](=O)[O-])cc2)N1 | 0.0% | 29.2% | 11.7µM* | u | u | u
CN(C)CCNc1ncnc2c1sc1nc(-c3ccccc3)c3c(c12)CCCC3 | u | u | 1.5% | 10µM* | -67.6* | u
CCC1CN(S(=O)(=O)c2ccc3c(c2)NC(=O)CC(=O)N3)c2cc(Cl)ccc2O1 (configuration not stated) | u | 2.08µM* | u | x | u | -22.1%
CCOc1ccc(Br)cc1S(=O)(=O)NC1CCCC1 | 19.2% | u | 8.28µM* | -4.5% | -21.3 | u
COc1ccc(/C(C)=N/NC(=O)c2nnn(-c3nonc3N)c2-c2ccccc2)cc1 | -1.8%[46.1 µM] | 6.1% | 62.1% | u | u | -12.0%
NC(C(=O)O)[C@@H]1CC(Cl)=NO1 (some centres not stated) | x | -97.2% | u | x | x | x
C=Cn1c(P(=S)(N2CCOCC2)N2CCOCC2)cc2c1CCCC2 | -28.6% | 11.7µM* | 21.2% | -19.7% | -27.3 | u
O=C(/C=C/NNC(=O)c1ccccc1)c1ccc(Br)cc1 | u | x | 183.4% | u | 39.2 | 2.24µM*
COc1ccc(-n2c(C)c3c(C)nnc(C)c3c2C)cc1OC | x | x | x | x | -60.2* | x
CC(C)(C)OC(=O)COc1cc(OCC(=O)OC(C)(C)C)c2c(=O)cc(-c3ccccc3)oc2c1 | u | u | u | u | -26.1 | 10µM*
Nn1cnnc1SCC(=O)N1CCc2ccccc2C1 | x | 13.5% | -17.3% | x | -5.2 | -19.7%
COc1cc(CN(C(=O)c2ccco2)c2ccc(C)cc2)ccc1O | u | 11.7µM* | u | 1.7% | u | 4.5%
CCn1c(=O)sc2cc(NS(=O)(=O)c3ccc(C)cc3)ccc21 | u | x | x | -27.4%[46.1 µM] | 8.5 | x
CCC(C)n1c(=O)c2sccc2n2c(CCCC(=O)NCc3ccccc3Cl)nnc12 (configuration not stated) | 22.3%[46.1 µM] | x | x | x | -26.1 | x
CC(=O)NC[C@H]1O[C@@H](n2ccc(N)nc2=O)[C@H](O)[C@@H]1O | x | x | x | x | 12.2 | x
CCC(=O)N1c2ccc(S(=O)(=O)NC3CCCCC3)cc2CC1C (configuration not stated) | x | 0.0% | 10.4µM* | x | -10.9 | -11.0%
COc1cc(C(=O)N/N=C/c2cn(Cc3cccc(F)c3)c3ccccc23)ccc1O | u | -28.4% | 1.65µM* | -3.2% | -30.2 | u
C/C(=N/NC(=O)c1nnn(-c2nonc2N)c1-c1ccccc1)c1ccncc1 | -3.2%[46.1 µM] | 17.2% | 7.38µM* | 4.3%[46.1 µM] | 5.6 | 7.3%
CCc1nc2c(OCCn3cccc3)cccn2c1N(C)C(=O)c1ccc(C)cc1 | x | x | x | x | -14.8 | x
CC1(C)Cc2c(cnn2-c2ccc(F)cc2)C(NC(=O)CCCN2CCCCC2=O)C1 (configuration not stated) | -2.4% | -24.7% | 13.1µM* | -7.8% | -16.9 | 0.5%
COc1ccc(NC(=O)COC(=O)C2CCCN2C(=O)OC(C)(C)C)cc1Cl (configuration not stated) | x | x | x | x | 8.7 | x
CN1C[C@@H]2[C@@H]3C(=O)N(Cc4ccccc4)C(=O)[C@@H]3[C@](Cc3ccccc3)(C1=O)N2C(=O)c1ccc(C(F)(F)F)cc1 | x | x | x | x | 5.0 | 12.4%
O=C(C1=COCCO1)N1CCN(S(=O)(=O)c2cccc(Cl)c2Cl)CC1 | 10.6% | u | 14.7µM* | u | 11.8 | 7.6%
